29 compounds from ChEMBL document CHEMBL1157539, “Thousands of chemical starting points for antimalarial lead identification” (Nature, 2010) can be followed below.

Holding throughout (assay type): functional
Test [1] has as its system Plasmodium falciparum. In words: GSK_TCMDC: Inhibition of Plasmodium falciparum 3D7 in whole red blood cells, using parasite LDH activity as an index of growth. Test compounds present at 2uM.
The test system of test [2] is Plasmodium falciparum. In words: GSK_TCMDC: Inhibition of Plasmodium falciparum Dd2 in whole red blood cells, using parasite LDH activity as an index of growth. Test compounds present at 2uM.
The test system of a further test is HepG2. In words: GSK_TCMDC: Percent inhibition of human HepG2 cell line. Test compounds present at 10uM.

Turning to `Cl.N#CCc1ccc(Nc2nccc(Nc3ccc(Oc4ccccc4)cc3)n2)cc1`, the Inhibition (as a rule, the share of the control response that was lost under treatment) in the test with Plasmodium falciparum [1] is recorded as 98%; with Plasmodium falciparum [2] it was 47%; in the test on HepG2 it was 0%.
As for `CN(C)CCOc1cc(NC(=O)Nc2ccc(-c3ccncc3)c(Cl)c2)ccc1I`, the Inhibition with Plasmodium falciparum [1] was 100%; in the test on Plasmodium falciparum [2], 100%; in the test on HepG2, 43%.
Turning to `CNC(=O)c1cnc(Nc2ccc(OCC(O)CN(C)C)cc2)nc1Nc1cccc(Br)c1.O=C(O)C(F)(F)F` (configuration not stated), the Inhibition worked out at 100% in the test on Plasmodium falciparum [1], 100% with Plasmodium falciparum [2] and 68% in the test on HepG2.
`CC(O)C1CCCCN1C(=O)c1ccc(-c2cccc(-c3nc4cc(F)ccc4[nH]3)c2)cc1` (configuration not stated): the Inhibition with Plasmodium falciparum [1] was 100%; in the test on Plasmodium falciparum [2] it was 97%; in the test on HepG2, 30%.
Regarding `O=C(Nc1ccc(C(=O)Oc2ccc3ccccc3c2)cc1)N[C@@H](Cc1ccc(O)cc1)C(=O)NC1CCN(Cc2ccc(O)cc2)C1.O=C(O)C(F)(F)F` (some centres not stated), the Inhibition in the test with Plasmodium falciparum [1] was found to be 86%; in the test on Plasmodium falciparum [2], 1%; with HepG2, 1%.
As for `CN(Cc1ccccc1)C(=O)c1nn(CCCN2CCC(N3CCCC3)CC2)cc1-c1ccc(Cl)c(Cl)c1`, the Inhibition worked out at 100% in the test on Plasmodium falciparum [1], 66% with Plasmodium falciparum [2] and 43% with HepG2.
In the same order, the values of `CCOc1cc2c(cc1OCC)C(c1ccc(O)c(Cl)c1)NCC2.Cl` (configuration not stated) are 98%, 98% and 6%.
As to `COc1cc(F)c2ncc(F)c([C@@H](O)CN3CCC(NCc4cc5c(cn4)OCCO5)CC3)c2c1.Cl`, the Inhibition is given as 100% in the test on Plasmodium falciparum [1], 88% in the test on Plasmodium falciparum [2] and 1% in the test on HepG2.
`CN(C)CCCn1c(N)c(-c2nc3ccccc3[nH]2)c2nc(C#N)c(C#N)nc21`: the Inhibition with Plasmodium falciparum [1], with Plasmodium falciparum [2] and in the test on HepG2 was 100% throughout.
Consider `Cc1cc(C)cc(OCC(O)CN(Cc2cc(Cl)cc(Cl)c2)C(=O)Nc2ccc([N+](=O)[O-])cc2)c1` (configuration not stated), for which the Inhibition with Plasmodium falciparum [1] is 95%; in the test with Plasmodium falciparum [2] it was 38%; in the test with HepG2 it was 0%.
Turning to `Cl.c1ccc2c(Nc3ccc(OCCOCCOc4ccc(Nc5c6ccccc6nc6ccccc56)cc4)cc3)c3ccccc3nc2c1`, the Inhibition in the test on Plasmodium falciparum [1] is listed as 100%; with Plasmodium falciparum [2] it was 97%; with HepG2, 38%.
Take `CCOC(=O)c1ccc(N2CCN(c3cc(Cl)ccc3C)CC2)c(NC(=O)Nc2ccc(Cl)c(Cl)c2)c1`: the Inhibition worked out at 99% in the test with Plasmodium falciparum [1], 99% in the test on Plasmodium falciparum [2] and 10% in the test on HepG2.
For `Cc1cccc(Cl)c1Nc1nnc(-c2cccc(C(=O)NC[C@@H]3CC[C@H]4C[C@@H]3C4(C)C)c2)o1`, the results for the Inhibition in the test with Plasmodium falciparum [1], in the test with Plasmodium falciparum [2] and in the test on HepG2 were 85%, 69% and 2%, respectively.
In the case of `Cc1nnc2c(NC(=O)NC3CCCC3)cc3ccc(-c4cccc(CN5CCN(C)CC5)c4)cc3n12`, the figures for the Inhibition in the test with Plasmodium falciparum [1], in the test with Plasmodium falciparum [2] and with HepG2 were 91%, 68% and 54%, respectively.
Consider `CC(C)C1C(O)=C(c2ccc3ccccc3c2)C(=O)N1Cc1cccc(F)c1` (configuration not stated), for which the Inhibition with Plasmodium falciparum [1] amounted to 97%; with Plasmodium falciparum [2], 82%; with HepG2 it was 3%.
`Br.C=CCc1cccc(C)c1OCCCON1C(=N)N=C(N)NC1(C)C`: the Inhibition with Plasmodium falciparum [1] is 94%; with Plasmodium falciparum [2], 95%; in the test on HepG2, 65%.
With `CC(C)COc1ccc(Cl)cc1Cc1ccc(-c2nc3ccc(Br)cc3[nH]2)o1.Cl`, the figures for the Inhibition in the test with Plasmodium falciparum [1], in the test with Plasmodium falciparum [2] and in the test on HepG2 were 80%, 75% and 19%, respectively.
For the compound `O=C(Nc1ccc(F)cc1)c1cnc(N2CCN(c3ccncc3)CC2)c(Cl)c1.O=C(O)C(F)(F)F`, the Inhibition worked out at 100% in the test on Plasmodium falciparum [1], 81% in the test on Plasmodium falciparum [2] and 41% in the test with HepG2.
As for `Cc1c(CNCCCNc2nc3ccncc3[nH]2)sc(Br)c1Br.Cl`, the values for the Inhibition with Plasmodium falciparum [1], in the test on Plasmodium falciparum [2] and in the test on HepG2 were 87%, 1% and 0%, respectively.
Consider `O=C(Nc1ccc(OC2CCN(Cc3ccsc3)C2)c(Cl)c1)c1ccsc1.O=C(O)C(F)(F)F` (configuration not stated), for which the Inhibition with Plasmodium falciparum [1] was 85%; in the test on Plasmodium falciparum [2], 70%; with HepG2, 4%.
In the same order, the values of `CCOc1cc(C(=O)Nc2cccnc2)cc(Br)c1OCCC(C)C` are 88%, 51% and 4%.
In the same order, the values of `Cc1ccc2nc(-c3ccc(C(=O)NC4CCN(Cc5ccccc5)CC4)s3)[nH]c2c1` are 97%, 83% and 13%.
In the same order, the values of `N#Cc1ccnc(-c2ccc(CNC3CCN(CC4Cn5c(=O)ccc6ccc(F)c4c65)CC3)cc2)c1.O=C(O)C(F)(F)F` (configuration not stated) are 88%, 41% and 24%.
On to `O=C(Cn1c(CCc2cccc(F)c2F)nc(=O)c2ccccc21)N(CCCN1CCCCC1)Cc1ccc(-c2ccc(C(F)(F)F)cc2)cc1.O=C(O)C(O)C(O)C(=O)O`, for which the Inhibition stood at 100% with Plasmodium falciparum [1], 94% in the test with Plasmodium falciparum [2] and 100% in the test on HepG2.
With `CCOc1ccc(/C=C/C(=O)Nc2cccc3c2CCN(C)C3)cc1.Cl`, the Inhibition in the test on Plasmodium falciparum [1] amounted to 92%; in the test on Plasmodium falciparum [2], 3%; in the test with HepG2 it was 0%.
Turning to `Cc1noc(C)c1-c1ccc(C(=C2CCCCCCC2)c2ccc(O)cc2)cc1`, the Inhibition with Plasmodium falciparum [1] came out at 83%; in the test with Plasmodium falciparum [2], 48%; with HepG2, 0%.
For `COc1ccc(N2CCN(CCCC/C=C/c3ccc(NC(=O)c4cc(Cl)cc(Cl)c4)cc3)CC2)c(OC)c1`, the Inhibition in the test with Plasmodium falciparum [1] is reported as 99%; in the test with Plasmodium falciparum [2] it was 39%; with HepG2, 20%.
With `Cl.Nc1nc(N)c2c(ccc3nn(Cc4cccnc4)cc32)n1`, the Inhibition was found to be 96% in the test on Plasmodium falciparum [1], 0% with Plasmodium falciparum [2] and 41% with HepG2.
Turning to `CS(=O)(=O)N(c1ccc(F)cc1)c1cc(C(=O)N[C@@H](Cc2ccccc2)[C@H](O)CNCc2cccc(C(F)(F)F)c2)cc(N2CCCC2=O)c1.O=CO`, the Inhibition in the test with Plasmodium falciparum [1] is on record as 91%; in the test on Plasmodium falciparum [2] it was 65%; in the test on HepG2 it was 0%.
